What was measured:
Assay in all cases: PBM binding z-score (relative to random genomic background probes); higher = stronger binding; sequences stand for … in GC…GCGATTGACAGCGTAGAATGAAGG
[1] = test system: FXR:RXRa (NR concentration 270 nM, RXRa partner concentration 90 nM)
Summary of the method: (§1)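 Random background probes are the reference for binding z-scores. These scores derive from regression-normalized fluorescence on custom Agilent 4×180K protein-binding microarrays incubated 1 h with ligand-free nuclear receptor dimers. Binding was detected with antibodies against each partner (one per run).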

[2] = test system: LXRa:RXRa (NR concentration 270 nM, RXRa partner concentration 90 nM)
Summary of the method: as §1

[3] = test system: LXRa homodimer (NR concentration 270 nM)
Summary of the method: as §1

[4] = test system: LXRb:RXRa (NR concentration 270 nM, RXRa partner concentration 90 nM)
Summary of the method: as §1

[5] = test system: LXRb homodimer (NR concentration 270 nM)
Summary of the method: as §1

[6] = test system: PPARa:RXRa (NR concentration 270 nM, RXRa partner concentration 90 nM)
Summary of the method: as §1

[7] = test system: PPARg:RXRa (NR concentration 180 nM, RXRa partner concentration 90 nM)
Summary of the method: as §1

[8] = test system: PPARg:RXRa 270nM:90nM, anti-RXR (NR concentration 270 nM, RXRa partner concentration 90 nM)
Summary of the method: as §1

[9] = test system: PPARg:RXRa 30nM:10nM, anti-RXR (NR concentration 30 nM, RXRa partner concentration 10 nM)
Summary of the method: as §1

[10] = test system: PPARg:RXRa 90nM:30nM, anti-RXR (NR concentration 90 nM, RXRa partner concentration 30 nM)
Summary of the method: as §1

TATACAGTGTCAAAGGCCAGAGTACGAATGTCGA
PBM binding z-score [1]: 0.666
PBM binding z-score [2]: 0.861
PBM binding z-score [3]: 0.197
PBM binding z-score [4]: 0.608
PBM binding z-score [5]: 0.893
PBM binding z-score [6]: 2.18
PBM binding z-score [7]: 3.95
PBM binding z-score [8]: 4.17
PBM binding z-score [9]: 2.41
PBM binding z-score [10]: 3.86

GCTGCTAGGTCAAATGATGGTCAGCTAAAGCTCG
PBM binding z-score [1]: 4.42
PBM binding z-score [2]: 3.62
PBM binding z-score [3]: 0.405
PBM binding z-score [4]: 2.44
PBM binding z-score [5]: 0.557
PBM binding z-score [6]: 3.87
PBM binding z-score [7]: 2.82
PBM binding z-score [8]: 3.57
PBM binding z-score [9]: 0.844
PBM binding z-score [10]: 2.69

TGAATGCGGTTATAAGATCAGGGAACGTTGCAAA
PBM binding z-score [1]: -0.202
PBM binding z-score [2]: -0.262
PBM binding z-score [3]: -0.342
PBM binding z-score [4]: -0.407
PBM binding z-score [5]: -0.259
PBM binding z-score [6]: -0.272
PBM binding z-score [7]: -0.0336
PBM binding z-score [8]: 0.0368
PBM binding z-score [9]: 0.119
PBM binding z-score [10]: -0.242

CGAACTAGGTCAAGGACAGTGACTCTCCGCACGC
PBM binding z-score [1]: 3.47
PBM binding z-score [2]: 2.28
PBM binding z-score [3]: 0.349
PBM binding z-score [4]: 1.58
PBM binding z-score [5]: -0.267
PBM binding z-score [6]: 4.79
PBM binding z-score [7]: 7.35
PBM binding z-score [8]: 6.66
PBM binding z-score [9]: 3.92
PBM binding z-score [10]: 6.28

CGAACTAGGACAAGGACAGTGAATCTCCGCACGC
PBM binding z-score [1]: 0.182
PBM binding z-score [2]: -0.241
PBM binding z-score [3]: -0.152
PBM binding z-score [4]: -0.655
PBM binding z-score [5]: -0.538
PBM binding z-score [6]: 0.455
PBM binding z-score [7]: 1.22
PBM binding z-score [8]: 0.612
PBM binding z-score [9]: -0.234
PBM binding z-score [10]: 0.216

CCTTACGGGTCACGAGGTTATTGCACGACGAGCG
PBM binding z-score [1]: 6.84
PBM binding z-score [2]: 4.54
PBM binding z-score [3]: 0.946
PBM binding z-score [4]: 4.15
PBM binding z-score [5]: 0.296
PBM binding z-score [6]: 6.08
PBM binding z-score [7]: 7.34
PBM binding z-score [8]: 6.45
PBM binding z-score [9]: 3.32
PBM binding z-score [10]: 5.41

GCTTGTAGATCAAGTTTAAGAAAGACTAAGCTAA
PBM binding z-score [1]: -0.477
PBM binding z-score [2]: -0.231
PBM binding z-score [3]: -0.318
PBM binding z-score [4]: -0.15
PBM binding z-score [5]: -0.39
PBM binding z-score [6]: 0.142
PBM binding z-score [7]: -0.204
PBM binding z-score [8]: -0.0876
PBM binding z-score [9]: -0.116
PBM binding z-score [10]: -0.107

ATATGTGGGTTACATCCGGGTCATTCAGGCTATG
PBM binding z-score [1]: 2.27
PBM binding z-score [2]: 4.1
PBM binding z-score [3]: 1.26
PBM binding z-score [4]: 3.06
PBM binding z-score [5]: 1.12
PBM binding z-score [6]: 4.12
PBM binding z-score [7]: 5.38
PBM binding z-score [8]: 4.48
PBM binding z-score [9]: 2.02
PBM binding z-score [10]: 3.36

ACTATTAGTTGACCTAGGGCAACCGATACGACGC
PBM binding z-score [1]: 1.76
PBM binding z-score [2]: 2.47
PBM binding z-score [3]: 2.09
PBM binding z-score [4]: 2.31
PBM binding z-score [5]: 1.09
PBM binding z-score [6]: 2.52
PBM binding z-score [7]: 1.71
PBM binding z-score [8]: 1.48
PBM binding z-score [9]: 0.386
PBM binding z-score [10]: 0.958

CCTACTGGGCCATCAGCTCATTGATATCAACGTT
PBM binding z-score [1]: -0.649
PBM binding z-score [2]: -0.431
PBM binding z-score [3]: -0.409
PBM binding z-score [4]: -0.655
PBM binding z-score [5]: -0.446
PBM binding z-score [6]: -0.141
PBM binding z-score [7]: 0.457
PBM binding z-score [8]: 0.344
PBM binding z-score [9]: -0.273
PBM binding z-score [10]: 0.098

TAGCCTAGGTCAGATCGGGCCAGTATGCGCTATA
PBM binding z-score [1]: 2.71
PBM binding z-score [2]: 1.19
PBM binding z-score [3]: -0.503
PBM binding z-score [4]: 0.727
PBM binding z-score [5]: -0.424
PBM binding z-score [6]: 1.73
PBM binding z-score [7]: 0.328
PBM binding z-score [8]: 0.593
PBM binding z-score [9]: -0.423
PBM binding z-score [10]: 0.0994

TCGAGTAGGTGACCAATGGGGCATTCAGCTTTCT
PBM binding z-score [1]: -0.0525
PBM binding z-score [2]: -0.335
PBM binding z-score [3]: -0.709
PBM binding z-score [4]: -0.15
PBM binding z-score [5]: -1.02
PBM binding z-score [6]: 0.875
PBM binding z-score [7]: 0.524
PBM binding z-score [8]: 1.12
PBM binding z-score [9]: 1.01
PBM binding z-score [10]: 0.794

TCTTGTAGATCAATAGAGGTTAAGAACGTGCGCT
PBM binding z-score [1]: 0.948
PBM binding z-score [2]: 2.59
PBM binding z-score [3]: 0.355
PBM binding z-score [4]: 1.46
PBM binding z-score [5]: -0.115
PBM binding z-score [6]: 1.92
PBM binding z-score [7]: 0.397
PBM binding z-score [8]: 1.66
PBM binding z-score [9]: 2.84
PBM binding z-score [10]: 2.58

AGAATGAGGTTATTAAGATCAGCGAATTGCGGTC
PBM binding z-score [1]: 1.3
PBM binding z-score [2]: 1.23
PBM binding z-score [3]: 0.0436
PBM binding z-score [4]: 1.11
PBM binding z-score [5]: -0.0862
PBM binding z-score [6]: 2.49
PBM binding z-score [7]: 1.47
PBM binding z-score [8]: 1.85
PBM binding z-score [9]: 0.288
PBM binding z-score [10]: 1.29

CAAACTAGGTCAAGCTCAAAGTCGGTTTGTGCCA
PBM binding z-score [1]: 4.15
PBM binding z-score [2]: 2.87
PBM binding z-score [3]: 0.38
PBM binding z-score [4]: 1.86
PBM binding z-score [5]: 0.134
PBM binding z-score [6]: 4.98
PBM binding z-score [7]: 7.79
PBM binding z-score [8]: 7.36
PBM binding z-score [9]: 4.77
PBM binding z-score [10]: 7.27

TCATATAGGTAAACAGGTGAAAGTCCGTAAGTTA
PBM binding z-score [1]: 0.771
PBM binding z-score [2]: 1.07
PBM binding z-score [3]: 0.337
PBM binding z-score [4]: 0.884
PBM binding z-score [5]: 0.0234
PBM binding z-score [6]: 2.39
PBM binding z-score [7]: 2.99
PBM binding z-score [8]: 3.77
PBM binding z-score [9]: 4.16
PBM binding z-score [10]: 3.87

ATACCAAGGTGATCGTGAGGTCGTTGCTACTAAC
PBM binding z-score [1]: 1.95
PBM binding z-score [2]: 1.3
PBM binding z-score [3]: 0.422
PBM binding z-score [4]: 1.19
PBM binding z-score [5]: 0.0744
PBM binding z-score [6]: 1.65
PBM binding z-score [7]: 0.201
PBM binding z-score [8]: 0.438
PBM binding z-score [9]: -0.28
PBM binding z-score [10]: 0.185

GCTGCTAGGGCAGGTTGGTCAGCTAACGGGTACG
PBM binding z-score [1]: -0.531
PBM binding z-score [2]: -0.752
PBM binding z-score [3]: -0.652
PBM binding z-score [4]: -1.01
PBM binding z-score [5]: -0.94
PBM binding z-score [6]: -0.594
PBM binding z-score [7]: -0.438
PBM binding z-score [8]: -0.678
PBM binding z-score [9]: -1.11
PBM binding z-score [10]: -1.1

GCTTACGGGTCGAAGGTTATAGCATGAATAGAAT
PBM binding z-score [1]: 2.01
PBM binding z-score [2]: 2
PBM binding z-score [3]: -0.187
PBM binding z-score [4]: 2.51
PBM binding z-score [5]: -0.371
PBM binding z-score [6]: 4.36
PBM binding z-score [7]: 6.66
PBM binding z-score [8]: 6.7
PBM binding z-score [9]: 4.94
PBM binding z-score [10]: 6.88

TAGCCTAGGTCATCGGCCAGTATACCACGCGAAC
PBM binding z-score [1]: 4.02
PBM binding z-score [2]: 3.35
PBM binding z-score [3]: 0.717
PBM binding z-score [4]: 2.54
PBM binding z-score [5]: 0.178
PBM binding z-score [6]: 3.56
PBM binding z-score [7]: 2.62
PBM binding z-score [8]: 2.75
PBM binding z-score [9]: 0.448
PBM binding z-score [10]: 1.67

GCTCACGGGTCAAAGGTTATAGCATGAATAGAAT
PBM binding z-score [1]: 7.17
PBM binding z-score [2]: 5.69
PBM binding z-score [3]: 0.496
PBM binding z-score [4]: 5.67
PBM binding z-score [5]: 0.379
PBM binding z-score [6]: 6.85
PBM binding z-score [7]: 9.36
PBM binding z-score [8]: 8.27
PBM binding z-score [9]: 6.88
PBM binding z-score [10]: 8.29

TTACCAAGGTGAAGGTCATTGATCCCTCTGTAGA
PBM binding z-score [1]: 4.39
PBM binding z-score [2]: 4.39
PBM binding z-score [3]: 2.26
PBM binding z-score [4]: 3.7
PBM binding z-score [5]: -0.235
PBM binding z-score [6]: 4.36
PBM binding z-score [7]: 5.26
PBM binding z-score [8]: 5.49
PBM binding z-score [9]: 3.52
PBM binding z-score [10]: 5.38

TCTTGTAGATCAATAGAGGTGAAGAAAGTGCGCT
PBM binding z-score [1]: 1.02
PBM binding z-score [2]: 0.833
PBM binding z-score [3]: -0.122
PBM binding z-score [4]: 0.533
PBM binding z-score [5]: -0.232
PBM binding z-score [6]: 1.5
PBM binding z-score [7]: 0.0312
PBM binding z-score [8]: 1.72
PBM binding z-score [9]: 2.84
PBM binding z-score [10]: 2.21

AGCATGAGGTTAAGATCAGGGAAACAGAATACAT
PBM binding z-score [1]: 1.97
PBM binding z-score [2]: 2.02
PBM binding z-score [3]: 0.07
PBM binding z-score [4]: 1.75
PBM binding z-score [5]: 0.151
PBM binding z-score [6]: 3.06
PBM binding z-score [7]: 1.14
PBM binding z-score [8]: 1.04
PBM binding z-score [9]: 0.357
PBM binding z-score [10]: 0.819
